# Inconclusive results are not listed. The source made the active and inactive calls. Calls follow the shape of the dose curve; as a rule, active = well fitted curve in the direction sought with a large enough effect; inconclusive = small, poorly fitted or top-dose-only effect, or another doubt; inactive = no such curve, though single readings can be large; an effect the other way counts as inactive or inconclusive.
# Tests used:
# [1] = qHTS of pediatric cancer cell lines to identify multiple opportunities for drug repurposing: Confirmatory screen for OHS-50 cells (AID 1347128);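 also: compound exposure lasted 48 h at 37 degrees C; nearly all actives have a fitted effect of over 55% in size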; also: potency is read from the fitted curve at half-maximal effect
# Method in brief: (§1)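 Cells (500-1,000/well) rested 5 h, then received compounds for 48 h; metabolically active cells were measured by CellTiter-Glo luminescence. Final concentrations spanned up to 46 µM (MIPE, 11-point) or 0.59 nM-46 µM (NPC, 8-point) in primary screens, 11-point in follow-ups.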
# [2] = qHTS of pediatric cancer cell lines to identify multiple opportunities for drug repurposing: Confirmatory screen for SK-N-SH cells (AID 1347129);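 also: cells exposed to compound for 48 h before viability read; nearly all actives have a fitted effect of over 60% in size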; also: potency is read from the fitted curve at half-maximal effect
# Method in brief: as §1
# [3] = tested on: Zika virus NS2B-NS3 protease (unlinked complex); test: Confirmatory screen GU AMC qHTS for Zika virus inhibitors (AID 1347153); also: nearly all actives have a fitted effect of over 70% in size;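 as to Potency: enzyme at 25 nM with substrate at 10 µM below its Km of 18.3 µM; potency is read from the fitted curve at half-maximal effect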
# Method in brief: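 Unlinked NS2B-NS3 complex (25 nM) in 10 mM Tris-HCl pH 8.0, 0.01% Tween 20 preincubated 15 min with compound, then 10 microM Bz-Nle-KRR-AMC (Km 18.3 µM). Fluorescence change over 15 min, normalized, Hill-fitted.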
# [4] = tested on: Zika virus NS2B-NS3 protease; test: Primary screen GU AMC qHTS for Zika virus inhibitors (AID 1347154); also: nearly all actives have a fitted effect of over 70% in size; also: potency is read from the fitted curve at half-maximal effect
# Method in brief: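 Fluorogenic AMC-substrate cleavage by noncovalent NS2B-NS3 protease complex (25 nM, pH 8.0 Tris buffer with Tween 20) followed for 15 minutes at room temperature (~20% conversion). Percent inhibition from ex340/em450 signal change, fitted by 4-parameter Hill equation.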
# [5] = ZIKV-mCherry secondary qHTS for Zika virus inhibitors (AID 1347158); also: top concentration of the series differs between compounds
# Method in brief: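 Compounds were tested in Vero monkey kidney cells infected with recombinant mCherry-expressing Zika virus at MOI 1 for 48-72 h at 37 °C. Fixed cells were nuclear-stained and imaged, and infection rate was taken as the fraction of mCherry-positive cells.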
# Furin (Homo sapiens) = Furin (Homo sapiens) (UniProt P09958); test: Furin counterscreen qHTS for Zika virus inhibitors (AID 1347149); also: potency is read from the fitted curve at half-maximal effect; nearly all actives have a fitted effect of over 70% in size
# Sequence of Furin (Homo sapiens) (P09958 whole entry, looked up): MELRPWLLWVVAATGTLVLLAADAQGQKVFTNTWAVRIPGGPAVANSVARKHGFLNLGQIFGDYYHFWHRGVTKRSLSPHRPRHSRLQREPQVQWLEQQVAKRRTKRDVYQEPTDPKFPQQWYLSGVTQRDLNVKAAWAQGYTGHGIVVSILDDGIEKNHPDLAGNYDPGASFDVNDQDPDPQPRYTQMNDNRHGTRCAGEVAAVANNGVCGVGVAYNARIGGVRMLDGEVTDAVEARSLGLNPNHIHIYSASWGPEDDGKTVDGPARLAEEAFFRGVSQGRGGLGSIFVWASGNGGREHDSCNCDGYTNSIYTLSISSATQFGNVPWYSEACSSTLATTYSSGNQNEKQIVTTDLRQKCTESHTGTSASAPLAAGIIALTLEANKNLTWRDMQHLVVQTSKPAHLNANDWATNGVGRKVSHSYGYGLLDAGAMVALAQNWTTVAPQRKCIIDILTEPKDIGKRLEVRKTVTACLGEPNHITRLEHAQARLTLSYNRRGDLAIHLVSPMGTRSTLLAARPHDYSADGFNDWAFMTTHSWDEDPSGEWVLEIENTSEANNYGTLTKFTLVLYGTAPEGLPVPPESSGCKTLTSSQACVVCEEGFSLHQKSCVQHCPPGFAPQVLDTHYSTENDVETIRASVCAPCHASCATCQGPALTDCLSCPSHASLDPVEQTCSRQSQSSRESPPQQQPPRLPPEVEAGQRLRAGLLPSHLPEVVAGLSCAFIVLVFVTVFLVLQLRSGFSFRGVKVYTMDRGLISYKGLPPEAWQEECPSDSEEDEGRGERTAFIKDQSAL
# Method in brief: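 Counterscreen measures cleavage of 2 microM BOC-RVRR-AMC, below its ~15 microM Km, by 5 nM full-length human furin at pH 7.0 after a 15-min compound preincubation. Inhibition derives from the 15-min fluorescence increase at 37C.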
smiles,measurement,setting,value
O=C(NC1CCNCC1)c1[nH]ncc1NC(=O)c1c(Cl)cccc1Cl,Potency,[1],2.4 µM (active)
same,Potency,[2],1.05 µM (active)
COC(=O)Nc1nc2ccc(C(=O)c3ccc(F)cc3)cc2[nH]1,Potency,[1],2.61 µM (active)
same,Potency,[2],inactive
C=CC(=O)Nc1cc2c(Nc3ccc(F)c(Cl)c3)ncnc2cc1C#CC(C)(C)N1CCN(C)CC1,Potency,[1],6.03 µM (active)
same,Potency,[2],4.29 µM (active)
CC=CC1=C(C(=O)O)N2C(=O)[C@H](NC(=O)[C@H](N)c3ccc(O)cc3)[C@@H]2SC1,Potency,[1],inactive
same,Potency,[2],inactive
Cc1ccc(C(=O)Nc2cccc(C(F)(F)F)c2)cc1-c1ccc2nc(NCCN3CCOCC3)ncc2c1,Potency,[1],8.27 µM (active)
same,Potency,[2],inactive
same,Potency,[3],inactive
Cc1c(C)n(Cc2ccc(-c3ccccc3C(=O)O)cc2)c2ccc(C(=O)N[C@@H](C)c3ccc([N+](=O)[O-])cc3)cc12,Potency,[1],inactive
same,Potency,[2],inactive
same,Potency,[3],21.5 µM (active)
same,Potency,[4],19.2 µM (active)
same,Potency,[5],inactive
CC1(C)OC2=C(C(=O)c3ccccc3C2=O)[C@H](NCc2ccccc2)[C@H]1O,Potency,[1],7.37 µM (active)
same,Potency,[2],5.9 µM (active)
same,Potency,[4],inactive
COc1cc2c(Oc3ccc(-c4cnc(Nc5ccc(F)cc5)n(C)c4=O)cc3F)ccnc2cc1OCCCN1CCOCC1,Potency,[1],3.69 µM (active)
same,Potency,[2],3.32 µM (active)
same,Potency,[4],24.1 µM (active)
Cc1cnc(Nc2ccc(F)cc2Cl)nc1-c1c[nH]c(C(=O)N[C@H](CO)c2cccc(Cl)c2)c1,Potency,[2],18.7 µM (active)
CC(C)c1nn(-c2c(Cl)cccc2Cl)c2nc(Cc3ccc(OCCO)cc3)[nH]c(=O)c12,Potency,[1],0.104 µM (active)
same,Potency,[2],0.118 µM (active)
same,Potency,[4],inactive
O=C(Nc1cn[nH]c1-c1nc2ccc(CN3CCOCC3)cc2[nH]1)NC1CC1,Potency,[1],inactive
same,Potency,[2],inactive
same,Potency,[4],inactive
Cc1cc(C(=O)N2CCN(c3cccc(Cl)c3)CC2)n(-c2ccccc2)n1,Potency,[2],inactive
same,Potency,[4],inactive
COC(=O)c1ccc2c(C(=Nc3ccc(N(C)C(=O)CN4CCN(C)CC4)cc3)c3ccccc3)c(O)[nH]c2c1,Potency,[1],14.7 µM (active)
same,Potency,[4],inactive
CC(=O)Nc1nc(C)c(-c2ccc(Cl)c(S(=O)(=O)NCCO)c2)s1,Potency,[1],11.7 µM (active)
same,Potency,[4],inactive
Cc1cc(Nc2ncnc3ccc(-c4ccc(CNCCS(C)(=O)=O)o4)cc23)ccc1Oc1ccn2ncnc2c1,Potency,[2],20.9 µM (active)
Cc1nc(N)ncc1-c1nc(N2CCOCC2)c2sc(C(C)(C)O)cc2n1,Potency,[1],2.93 µM (active)
same,Potency,[2],1.48 µM (active)
same,Potency,[4],inactive
CCNC(=O)Nc1ccc2ncc(Nc3ccc(C)cc3)nc2n1,Potency,[1],inactive
same,Potency,[2],inactive
same,Potency,[4],inactive
CCn1cc(-c2ccnc3[nH]c(-c4cccc(CN(C)C)c4)cc23)c(-c2ccc(NC(=O)N(C)C)cc2)n1,Potency,[2],2.96 µM (active)
same,Potency,Furin (Homo sapiens),21.5 µM (active)
CCCCc1nc2cc(C=CC(=O)NO)ccc2n1CCN(CC)CC,Potency,[1],2.93 µM (active)
same,Potency,[2],3.32 µM (active)
same,Potency,[4],inactive
Cc1c(CN2CCN(S(C)(=O)=O)CC2)sc2c(N3CCOCC3)nc(-c3cnc(N)nc3)nc12,Potency,[1],2.33 µM (active)
same,Potency,[2],2.96 µM (active)
same,Potency,[4],inactive
NC(=O)c1cccc2cn(-c3ccc([C@@H]4CCCNC4)cc3)nc12,Potency,[2],inactive
COc1cccc(Nc2c(C(N)=O)cnc3c(C)cc(S(=O)(=O)c4cccc(C(=O)N(C)C)c4)cc23)c1,Potency,[1],inactive
same,Potency,[2],inactive
same,Potency,[4],inactive
Nc1cc(C(F)(F)F)c(-c2cc(N3CCOCC3)nc(N3CCOCC3)n2)cn1,Potency,[2],4.69 µM (active)
CC(=O)OCC(=O)[C@@]1(O)[C@H](C)C[C@H]2[C@@H]3C=C(C)C4=Cc5c(cnn5-c5ccccc5)C[C@]4(C)[C@@H]3[C@@H](O)C[C@@]21C,Potency,[1],16.5 µM (active)
same,Potency,[2],14.8 µM (active)
same,Potency,[4],inactive
CC1(C)O[C@@H]2C[C@@H]3[C@H]4C[C@@H](F)C5=CC(=O)C=C[C@]5(C)[C@@]4(F)[C@@H](O)C[C@]3(C)[C@]2(C(=O)CO)O1,Potency,[1],0.0827 µM (active)
same,Potency,[4],inactive
CC[C@H]1CN2CCc3cc(OC)c(OC)cc3[C@H]2C[C@@H]1C[C@@H]1NCCc2cc(OC)c(OC)cc21,Potency,[1],0.414 µM (active)
same,Potency,[2],0.332 µM (active)
same,Potency,[4],inactive
C=CC(=O)Nc1cccc(Oc2nc(Nc3ccc(N4CCN(C)CC4)cc3OC)ncc2Cl)c1,Potency,[2],18.7 µM (active)
Nc1ccccc1NC(=O)c1ccc(CNC(=O)OCc2cccnc2)cc1,Potency,[1],10.7 µM (active)
same,Potency,[4],inactive
CC(C)(C)OC(=O)Nc1ccc(-c2cc(C(=O)NCCCCCCC(=O)NO)no2)cc1,Potency,[2],2.35 µM (active)
same,Potency,[4],inactive
COc1ccc(F)c(F)c1C(=O)c1cnc(NC2CCN(S(C)(=O)=O)CC2)nc1N,Potency,[1],2.33 µM (active)
same,Potency,[2],2.35 µM (active)
same,Potency,[4],inactive
COC(=O)Nc1ccc(-c2nc(N3CCOCC3)c3cnn(C4CCN(Cc5cccnc5)CC4)c3n2)cc1,Potency,[2],14.8 µM (active)

# Reference: PubChem BioAssay (NCATS)
